Assay outcomes as filed in PubChem BioAssay.
USP7 block – inhibitors of human USP7 deubiquitinase | Q93009 | purified USP7, Ub-rhodamine cleavage fluorescence | inhibition, % at 20 µM | 47,000 tested, 0.3% active
UCHL1 inh – blocks human UCHL1 ubiquitin-rhodamine cleavage. AID 1645859. 47,000 tested, 0.2% active. inhibition, % at 20 µM. purified UCHL1, Ub-rhodamine cleavage fluorescence
USP10 block – human USP10 deubiquitinase inhibition; inhibition, % at 20 µM; purified USP10, Ub-rhodamine fluorescence, 60 min; Q14694; 47,000 tested, 1.1% active
USP8 inh – blocks human USP8 ubiquitin-rhodamine cleavage | P40818 | purified USP8, Ub-rhodamine cleavage fluorescence, 30 min | inhibition, % at 20 µM | 47,000 tested, 4.2% active | AID 1645853
Target sequence (P40818 whole entry, looked up): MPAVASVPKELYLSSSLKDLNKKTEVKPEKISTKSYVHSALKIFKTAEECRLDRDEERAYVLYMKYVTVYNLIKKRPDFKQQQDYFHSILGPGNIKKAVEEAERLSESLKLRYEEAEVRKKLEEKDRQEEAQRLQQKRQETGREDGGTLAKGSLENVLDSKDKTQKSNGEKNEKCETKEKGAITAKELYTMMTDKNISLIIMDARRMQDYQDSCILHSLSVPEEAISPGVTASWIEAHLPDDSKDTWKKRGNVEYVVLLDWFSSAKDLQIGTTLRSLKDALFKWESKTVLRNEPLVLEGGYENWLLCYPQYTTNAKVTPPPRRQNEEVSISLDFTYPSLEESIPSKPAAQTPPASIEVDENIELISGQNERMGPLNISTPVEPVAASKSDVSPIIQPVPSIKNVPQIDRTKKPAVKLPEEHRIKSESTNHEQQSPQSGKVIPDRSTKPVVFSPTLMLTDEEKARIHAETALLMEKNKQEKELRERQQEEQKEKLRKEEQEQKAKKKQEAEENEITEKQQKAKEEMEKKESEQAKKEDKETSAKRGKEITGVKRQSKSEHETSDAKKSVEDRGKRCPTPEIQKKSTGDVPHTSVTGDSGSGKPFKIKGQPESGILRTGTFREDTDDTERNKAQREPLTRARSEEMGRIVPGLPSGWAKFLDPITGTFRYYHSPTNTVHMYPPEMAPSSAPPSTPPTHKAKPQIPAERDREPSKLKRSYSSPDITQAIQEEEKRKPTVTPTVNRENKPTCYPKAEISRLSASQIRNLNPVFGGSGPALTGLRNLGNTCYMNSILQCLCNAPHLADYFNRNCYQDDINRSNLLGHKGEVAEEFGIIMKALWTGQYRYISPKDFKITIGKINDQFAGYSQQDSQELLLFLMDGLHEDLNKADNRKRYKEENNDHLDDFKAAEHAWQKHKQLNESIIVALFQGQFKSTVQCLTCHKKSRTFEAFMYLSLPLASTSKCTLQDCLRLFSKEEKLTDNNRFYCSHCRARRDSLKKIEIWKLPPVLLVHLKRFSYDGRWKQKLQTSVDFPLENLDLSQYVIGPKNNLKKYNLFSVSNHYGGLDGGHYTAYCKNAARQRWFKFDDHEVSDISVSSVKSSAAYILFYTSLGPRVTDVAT
Numbers without * were called inactive; . = no result given. Sampled rows, rich in hits. Any-hit rate of the full collection: about 5%. No stated cut-off is given here; in the data, active means inhibition above about 30%; inactive means the rest.

SMILES	USP7 block	UCHL1 inh	USP10 block	USP8 inh
Fc1ccccc1CSc1nnc(-c2ccccn2)n1Cc1ccco1	-8	2	1	-8
COc1ccc(NC(=O)Cn2c(CS(=O)(=O)c3ccc(C)cc3)nc3ccccc32)cc1	13	2	4	11
Cc1ccc2[nH]c(=O)c(-c3nc4ccc(C)cn4c3NCc3ccc(F)cc3)cc2c1	51*	13	47*	78*
COc1ccc(OC)c(NC(=O)CN2c3ccccc3S(=O)(=O)c3ccccc32)c1	5	2	1	2
COc1c(C)c(C(O)C(C)O)c2[nH]c3ccc(CC=C(C)C)cc3c2c1O (stereo unspecified)	-15	12	4	63*
Cc1cc(C)n(-c2cccc(CN3C[C@@H](c4cccnc4)[C@@]4(CCCC(=O)N4)C3)c2)n1	-1	-6	-2	9
CN(C)c1ccc(CN2CCOC[C@H]2c2ncc(-c3cccnc3)[nH]2)cc1	-35	9	-1	33*
Cc1ccc(NC(=O)CNc2ccccc2N2CCOCC2)cc1S(=O)(=O)N(C)C	1	5	2	-1
O=S(=O)(NC1COc2ccccc2C1)c1ccccc1F (stereo unspecified)	0	1	2	14
CN1[C@@H](CCC(=O)N2CCCC2)CNC(=O)[C@@H]2[C@H]1CCN2Cc1ccccc1	-1	4	2	22
CCOC(=O)C1CCN(C(=O)c2ccc3c(=O)n(-c4ccccc4)c(=O)[nH]c3c2)CC1	-4	0	0	0
COc1ccc(C(=O)c2nnn(-c3ccc(OC(F)(F)F)cc3)c2C)cc1	9	3	10	33*
Cc1ccc(Cn2nnc3c(=O)[nH]c(C4CCN(S(=O)(=O)c5ccc(S(=O)(=O)NC6CCCCC6)cc5)CC4)nc32)cc1	10	4	24	-20
O=C(CN(CC(=O)NCc1ccccc1Cl)c1nc2ccccc2s1)NCc1ccccc1Cl	12	2	36*	69*
COc1ccc(NC(=O)C2CCCN(S(=O)(=O)N3CCC(C)CC3)C2)c(OC)c1 (stereo unspecified)	-5	-3	-3	44*
Cc1cc(-c2cnc(NCc3ccc(F)cc3)nc2-c2ccco2)on1	1	0	12	35*
O=C(NCc1cc2ccccc2[nH]1)c1ccc(COc2ccc(Br)cc2)cc1	-33	-19	-10	55*
CCn1c(=O)n(CC(=O)c2ccc(Cl)cc2)c2c(C(N)=O)nc(-c3ccco3)nc21	40*	22	6	49*
O=C(c1ccc2occc2c1)N1CCC(S(=O)(=O)c2ccc(-c3ccco3)cc2)CC1	52*	52*	33*	78*
CC(C)(C)c1ccc(C2CC(=O)C3=C(C2)Nc2ccccc2N(C(=O)CCC(=O)O)C3c2cccc([N+](=O)[O-])c2)cc1 (stereo unspecified)	-10	-1	33*	-74
N#Cc1ccc(OCC(=O)N2CCCC2c2ccc3c(c2)OCCCO3)cc1 (stereo unspecified)	-4	2	-2	-2
Cc1ccc(NC(=O)c2cc(C)cc(C)c2)cc1	0	-1	-3	-2
COc1ccc(C(=O)N2CCN(c3ccc(-c4nc(C)cs4)cn3)CC2)cc1OC	0	3	-3	0
COc1cc(NC(=O)c2ccco2)c(OC)cc1NC(=O)CN1CCCCC1	-5	3	-5	1
O=C(Cc1ccc(-n2c(=O)c3ccccc3n(Cc3cccc(F)c3)c2=O)cc1)NC1CCCC1	6	-2	16	21
SMILES	USP7 block	UCHL1 inh	USP10 block	USP8 inh
COc1ccc2[nH]c(=O)c(-c3noc(-c4cccnc4)n3)cc2c1	4	0	1	0
Cc1ccc(NC(=O)C2C3C=CC4(O3)C2C(=O)N(CCc2ccccc2)C4C(=O)NC2CCCCC2)cc1Cl (stereo unspecified)	-3	0	25	34*
O=C(NCc1ccc2c(c1)OCO2)c1c(O)c2cccnc2n(-c2ccccc2)c1=O	4	-4	-2	81*
COc1ccc(C)cc1NC(=O)Cc1csc(NC(=O)c2ccc(=O)[nH]c2)n1	-44	-29	-3	82*
COc1cccc(C(=O)Nc2nc(-c3ccco3)c(-c3ccco3)s2)c1	50*	52*	-8	62*
CCC1CCCCN1c1cc(=O)n2ccccc2n1 (stereo unspecified)	.	-2	0	-5
CSc1cccc(NC(=O)C2C3C=CC4(O3)C2C(=O)N(CCc2ccccc2)C4C(=O)NC2CCCCC2)c1 (stereo unspecified)	-6	-2	39*	57*
Cc1ccccc1CN1CC2(CCN(C(=O)Cc3ccc(Cl)cc3)C2)C1	-11	-1	-2	25
CCCCCC(O)/C=C/C(O)C(O)CCCCCCCC(=O)O (stereo unspecified)	-3	-4	-3	-3
Cc1ccc(C2c3c(-c4ccccc4O)n[nH]c3C(=O)N2Cc2ccco2)cc1 (stereo unspecified)	16	11	29	58*
O=C(Nc1ccc2c(c1)OCO2)c1cnc(N2CCOCC2)nc1	0	2	0	81*
O=C(c1[nH]nc2c1COc1ccccc1-2)N1CCN(c2ccccn2)CC1	10	4	27	50*
Cc1cn2nnc(C(=O)Nc3ccc(OC(F)(F)F)cc3)c2c(=O)[nH]1	10	2	24	54*
O=S(=O)(c1ccc(F)cc1)c1nc(-c2ccco2)oc1SCc1ccc(F)cc1	-83	4	1	15
COc1ccccc1CC(=O)N1C[C@@H](c2ccc(F)c(F)c2)[C@@]2(COCCC(=O)N2)C1	-57	1	0	8
Cc1noc(-c2ccc3nnc(CC(=O)Nc4ccc(F)cc4)n3c2)n1	0	3	-1	13
CC(=O)Nc1cc(-c2cccc(CO)c2)cn2c(-c3ccc(S(C)(=O)=O)cc3)cnc12	-5	-4	-4	-22
CN(C)c1ccc(NC(=O)COC(=O)C2(c3ccc(F)cc3)CCCC2)cc1	5	5	2	72*
COc1ccc(-c2nc(CNC(=O)c3ccccc3C)cs2)cc1	57*	0	0	-5
O=C(Cn1c(=O)n(Cc2ccccc2)c(=O)c2ncccc21)NCc1ccccc1Cl	33*	9	51*	50*
Cc1ccccc1NC(=O)c1c(O)c2cnn(Cc3ccccc3)c2[nH]c1=O	7	3	13	83*
CC(=O)N1CCc2cc(NS(=O)(=O)c3cccc4cc(C)cnc34)ccc21	-9	-2	0	0
CCn1nnc2cc(-c3noc(CNC(=O)c4cccs4)n3)ccc21	-2	-5	-5	-234
Cc1c(C(=O)Nc2ccccc2)c2ccccn2c1CCc1ccncc1	-24	-30	-5	-12
